{"source": "ChEMBL document CHEMBL3988442", "about": "“University of Dundee, Small-Polar-MMV Screening Library” (2021)", "note": "The whole screen tested about 48,000 compounds, of which about 13,000 (27%) showed an effect of 50% or more. This is one part of the list."}
{"test_system": "Wolbachia pipientis", "test": "Anti-Wolbachia Cell-Based Screen", "format": "functional", "design": "scale not given: in the data most compounds retested in dose-response had high values", "conditions": "5 µM", "units": {"Percent Effect": "%"}}
{"molecule": "O=C(O)c1cccc(CC2CCN(c3ncc(F)cn3)CC2)c1", "Percent Effect": 5.737}
{"molecule": "Cc1nccn1-c1ccc(CNS(=O)(=O)N2CCC(C)CC2)cn1", "Percent Effect": 2.013}
{"molecule": "CNS(=O)(=O)CCCN1CCCCCC1c1ccc(C)o1", "note": "(centres undefined)", "Percent Effect": -40.39}
{"molecule": "Cc1nc(C)n(CC2CCCN2c2ncnc3sccc23)n1", "note": "(centres undefined)", "Percent Effect": 103.4}
{"molecule": "CN(C)CCOCC1CN(C(=O)[C@H]2CCCO2)Cc2ccnn2C1", "note": "(some centres undefined)", "Percent Effect": -10.91}
{"molecule": "Cc1ccc(NC(=O)C2=CN=S=N2)cc1", "Percent Effect": -3.511}
{"molecule": "CN(C)S(=O)(=O)NC(=O)CC(c1ccccc1)C(F)(F)F", "note": "(centres undefined)", "Percent Effect": -3.128}
{"molecule": "CCc1c(C)nc2cc(C3CCN(Cc4cccnc4)C3)nn2c1O", "note": "(centres undefined)", "Percent Effect": 85.92}
{"molecule": "O=C(CO)N1CCOC2(CCCN(c3ncc(F)cn3)C2)C1.O=C(O)C(F)(F)F", "note": "(centres undefined)", "Percent Effect": 5.697}
{"molecule": "CNC(=O)C1CCC2(CCN(c3ncc(C)cn3)CC2)CO1", "note": "(centres undefined)", "Percent Effect": -6.735}
{"molecule": "Cc1ccc(Sc2ccc(CN3CCC4(CCCNC4=O)C3)o2)cc1", "note": "(centres undefined)", "Percent Effect": 5.94}
{"molecule": "COc1ccc(CN2CC(O)CN(C(=O)OCC(C)C)CC2=O)cc1", "note": "(centres undefined)", "Percent Effect": 126.2}
{"molecule": "CC(C)C(=O)N1CCC(Cc2nccnc2Nc2ccccn2)CC1", "Percent Effect": 100.8}
{"molecule": "Cc1occc1C(=O)Nc1ccnc(OC2CCOC2)c1", "note": "(centres undefined)", "Percent Effect": 30.35}
{"molecule": "O=C(Cn1nc2c(cc1=O)CCCC2)N[C@@H](C(=O)O)c1ccccc1", "Percent Effect": 11.26}
{"molecule": "O=C1CSc2ccc(C(=O)N3CCCC(n4cccn4)C3)cc2N1", "note": "(centres undefined)", "Percent Effect": 11.58}
{"molecule": "CCc1nc(CN2CCN(C(=O)COCc3ccccc3)CC2)no1", "Percent Effect": 16.69}
{"molecule": "COc1ncccc1NC(=O)N1CCCC1c1cc(C)no1", "note": "(centres undefined)", "Percent Effect": -4.048}
{"molecule": "O=C1NCCO[C@H]2CN(C(=O)CCc3ccc(Cl)cc3)CC[C@@H]12", "Percent Effect": 1.273}
{"molecule": "O=C([C@@H]1CCCO1)N1CCn2c(Cn3cccn3)cnc2C1", "Percent Effect": 2.282}
{"molecule": "CNC(=O)NCC1CCC2(CCN(c3ncccn3)CC2)CO1", "note": "(centres undefined)", "Percent Effect": 88.92}
{"molecule": "Cc1ccc(C)c(CC(=O)NC2CCCS(=O)(=O)C2)c1", "note": "(centres undefined)", "Percent Effect": -8.397}
{"molecule": "Cc1nnsc1CN1CCCC1c1nc(-c2ccccc2)no1", "note": "(centres undefined)", "Percent Effect": 16.39}
{"molecule": "Cc1cc(Cc2cccc(C(F)(F)F)c2)cc(C2CCCNC2)n1", "note": "(centres undefined)", "Percent Effect": 97.1}
{"molecule": "COc1ccc(-c2c[nH]c([C@@H]3COCCN3)n2)cc1", "Percent Effect": -8.862}
{"molecule": "Nc1ncccc1C(=O)NCc1cccc(Cl)c1", "Percent Effect": 135.3}
{"molecule": "CC(C)c1ncc(CN2C[C@@H](CN3CCCC3)[C@@H](CO)C2)cn1", "Percent Effect": -18.71}
{"molecule": "O=C(O)C(F)(F)F.O=C(c1ccccn1)N1CCOC2(COCCN(Cc3cc[nH]n3)C2)C1", "note": "(centres undefined)", "Percent Effect": -2.383}
{"molecule": "O=C(NCc1ccc(C(=O)O)o1)c1ccc(F)cc1", "Percent Effect": 8.231}
{"molecule": "COCCN1CCC(Cc2cncc(-c3ccc(C(=O)O)cc3)n2)CC1", "Percent Effect": 112}
{"molecule": "CC(C)N1CCOC(CC(=O)N2CCCN(c3ccc(F)cc3)CC2)C1", "note": "(centres undefined)", "Percent Effect": 103.5}
{"molecule": "O=C(c1c[nH]cn1)N1CCCn2c(nnc2Cn2cccc2)C1", "Percent Effect": 4.942}
{"molecule": "Fc1cnc(N2CCn3cc(CNc4ccccn4)nc3C2)nc1.O=C(O)C(F)(F)F.O=C(O)C(F)(F)F", "Percent Effect": -14.44}
{"molecule": "Cc1cc(C)n(CC2CCCN2Cc2ccc(F)cc2C#N)n1", "note": "(centres undefined)", "Percent Effect": -16.28}
{"molecule": "Cn1cc(C(=O)N2CCN(c3ccccc3)CC2)ccc1=O", "Percent Effect": -6.133}
{"molecule": "CCS(=O)(=O)N1C[C@H]2CCC[C@@]2(COc2ccccn2)C1.O=C(O)C(F)(F)F", "Percent Effect": 18.76}
{"molecule": "CC(C)N1CC[C@@H]2[C@H](COCC3CC3)CN(C)C(=O)[C@@H]2CC1.O=C(O)C(F)(F)F", "Percent Effect": -0.4638}
{"molecule": "CNS(=O)(=O)c1cccc(CNC(=O)NCC2CCOC2)c1", "note": "(centres undefined)", "Percent Effect": -2.881}
{"molecule": "CN1CCN(C(CNC(=O)c2ccc(Cl)cc2F)c2cccs2)CC1", "note": "(centres undefined)", "Percent Effect": -14.94}
{"molecule": "c1cnc(N2CCO[C@H]3CN(CC4CCCC4)C[C@H]32)cn1", "Percent Effect": 112.8}
{"molecule": "CN(Cc1cccnc1)[C@@H]1CN(Cc2cnn(C)c2)[C@@H]2CCCO[C@H]12.O=C(O)C(F)(F)F.O=C(O)C(F)(F)F.O=C(O)C(F)(F)F.O=C(O)C(F)(F)F", "Percent Effect": 88.39}
{"molecule": "O=C(NCc1nncn1C1CC1)C1(c2ccc(F)cc2)CCCC1", "Percent Effect": -0.2127}
{"molecule": "Cc1cnc(C)c(N2CCN(CCCc3[nH]nc(C)c3C)CC2)n1", "Percent Effect": 13.39}
{"molecule": "Cc1cc(-c2nn(C)c(Cl)c2CN2CCOCC2CC(N)=O)no1", "note": "(centres undefined)", "Percent Effect": -10.25}
{"molecule": "COCCN(Cc1cccc(C#N)c1)Cc1nnsc1Cl", "Percent Effect": 9.531}
{"molecule": "Cc1c(NCc2ccc(C#N)cc2)cccc1S(=O)(=O)NC1CC1", "Percent Effect": -7.698}
{"molecule": "CCN(CC)c1ccc(CNC(=O)c2cnc(C)cn2)cn1", "Percent Effect": 0.4576}
{"molecule": "COc1cccc(CNC(=O)c2nc3c(o2)CN(S(C)(=O)=O)C3)c1", "Percent Effect": -11.41}
{"molecule": "C=C(C)COc1ccc(C(=O)NCC2CC(CC)=NO2)cc1", "note": "(centres undefined)", "Percent Effect": 5.055}
{"molecule": "Cc1ccc(C#N)c(N2CCC3(CCCN(C4CCOCC4)C3=O)C2)n1", "note": "(centres undefined)", "Percent Effect": 93.97}
{"molecule": "Cc1nc(C(=O)N2CCCC2c2cncc(CN3CCCC3)n2)co1", "note": "(centres undefined)", "Percent Effect": 62.39}
{"molecule": "O=C(CN1CCCCCC1)NCc1cccnc1Oc1ccccc1", "Percent Effect": -1.634}
{"molecule": "CC(=O)N1CCCN(C(=O)C(C)n2cncn2)CC1", "note": "(centres undefined)", "Percent Effect": 98.01}
{"molecule": "Cc1nc(C)n(CC2CN(CCn3cccn3)CCO2)n1", "note": "(centres undefined)", "Percent Effect": 6.801}
